The values below come from PubChem BioAssay (NCATS).

SMILES strings stand for the structures. Several values for one entry are separate records, joined by “and”; a condition that tells them apart may be missing. Equal entries are not always repeated. Records with an inconclusive call do not appear. A structure can be active in one record and inactive in another. Values without a mark were called inactive. Activity calls are given as the source filed them. Calls come from the whole dose curve; as a rule, active = well fitted inhibition curve with a large enough effect; inconclusive = small, poorly fitted or top-dose-only effect; inactive = flat fitted curve, though single readings scatter.

Assay [1] deals with CRL-7250. Nature of the assay: Cytotoxic Profiling of Annotated Libraries Using Quantitative High-Throughput Screening (AID 1296008). For max response: % is set by controls: 0 for no effect and ±100 for the full control effect. Note: potency is the fitted concentration of half-maximal effect. Particulars: Five cell lines viability, CellTiter-Glo ATP luminescence, 48-72 h; max response: stronger effect = lower value. In short, it runs like this:
(§1)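 Cells exposed to compounds for 48 or 72 hr at 37 degrees Celsius. Viability read as ATP-coupled luminescence with CellTiter-Glo after 10 min at room temperature.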
On the technique in general: ATP-based viability assays read luminescence as a measure of living cells.

For assay [2], the system named is HEK293. The description is as above. To be noted: Five cell lines viability, CellTiter-Glo ATP luminescence, 48-72 h; max response: stronger effect = lower value. The method in brief:
as §1

Assay [3] relates to HaCat. The assay is described as above. To be noted: Five cell lines viability, CellTiter-Glo ATP luminescence, 48-72 h; max response: stronger effect = lower value. In short, it runs like this:
as §1

The subject of assay [4] is NIH3T3. The description is as above. Particulars: Five cell lines viability, CellTiter-Glo ATP luminescence, 48-72 h; max response: stronger effect = lower value. In short, it runs like this:
as §1

In assay [5] the test system is HACAT. Nature of the assay: qHTS assay to identify novel small-molecules to repurpose for Merkel cell carcinoma treatment (AID 1296009). Particulars: MCC and control cell lines, CellTiter-Glo viability, 72 h; at 44.8 µM (top of the series) unless noted. In short, it runs like this:
(§2)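 Dose-response viability screen; 72 hr exposure at 37 degree celsius; CellTiter-Glo added, 10 min room temperature, luminescence read; RLUs scaled between no-cell and DMSO wells.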

In assay [6] the test system is HEK293T. The description is as above. Particulars: MCC and control cell lines, CellTiter-Glo viability, 72 h; at 44.8 µM (top of the series) unless noted. The method in brief: as §2
Assay [7] deals with TAB113. Nature of the assay: qHTS profiling for inhibitors of Plasmodium falciparum proliferation (AID 504749). Note: potency is the fitted concentration of half-maximal effect. Particulars: P. falciparum in erythrocytes, SYBR Green DNA, 72 h; series mostly up to 28.7 µM. The method in brief:
(§3)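 Each compound contacts P. falciparum-infected red blood cells for 72 h at 37 C; lysis buffer (Tris, EDTA, saponin, Triton X, SYBR Green I) is added and fluorescence measured next morning; values normalized to controls.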

Assay [8] concerns TAB165. The description is as above. Particulars: P. falciparum in erythrocytes, SYBR Green DNA, 72 h; series mostly up to 28.7 µM. In short, it runs like this:
as §3

In assay [9] the test system is W2. Described as above. Particulars: P. falciparum in erythrocytes, SYBR Green DNA, 72 h; series mostly up to 28.7 µM. In short, it runs like this:
as §3

The subject of assay [10] is KB-3-1. Nature of the assay: Cytotoxic Profiling of Annotated Libraries Using Quantitative High-Throughput Screening (AID 1296008). For max response: % is set by controls: 0 for no effect and ±100 for the full control effect. Note: potency is the fitted concentration of half-maximal effect. Particulars: Five cell lines viability, CellTiter-Glo ATP luminescence, 48-72 h; max response: stronger effect = lower value. The method in brief:
as §1
Note: nearly all actives have a fitted effect of over 60% in size.

Regarding `Cc1ccc(C(=O)c2cc(O)c(O)c([N+](=O)[O-])c2)cc1`, the max response was -7.14% in [1], -18.7% in [3] and 1.41% in assay [4]. Moreover, the compound was called inactive in assay [2], in [3], in assay [5] and in [6].

Turning to `CCCCc1ccc2nc(NC(=O)OC)[nH]c2c1`, the Potency entry in assay [7], in assay [8] and in assay [9] was “inactive” throughout. Moreover, the Potency in assay [1] is 469 nM (active) and 266 nM (active); in assay [2], 14.8 nM (active) and 188 nM (active); in assay [10], 23.5 nM (active); in [4], 16.6 nM (active). Also, in assay [3], the max response is 3.13%. Also, the compound was classed as inactive in assay [3] and in assay [5].

`CC(S)C(=O)NCC(=O)O` (stereo not given): the Potency entry in assay [7], in [8] and in [9] was “inactive” in each case. Also, the compound was called inactive in assay [1], in assay [3] and in [5]. The max response was -0.0067% and -3.71% in assay [2]; -2.01% in [3]; 5.7% in assay [10]; 0.885% and -1.07% in [4].

Take `CCN(CC)CCOc1ccc(Cc2ccccc2)cc1`: the Potency entry in assay [7] and in assay [8] was “inactive” each time. The results for the max response in assay [1], in assay [3] and in assay [4] were -29.7%, -17.2% and -6.6%, respectively. Besides, the Potency in assay [2] is 8.33 µM (active). The outcome in [3] and in [5] was inactive.

Take `CC(C)c1ccc2oc3nc(N)c(C(=O)O)cc3c(=O)c2c1`: the Potency entry in [8] is “inactive”. Moreover, the call in assay [1], in assay [3], in [10] and in [5] was inactive. The max response was 4.19% and -0.504% in [2]; -17.6% in [3]; -4.86% in assay [10]; -24.8% and -20.9% in assay [4].

Consider `O=C(NOCC1CC1)c1ccc(F)c(F)c1Nc1ccc(I)cc1Cl`, for which the max response in assay [1] is -12.6%; in [3] it was -17.9%. Further, the Potency in assay [2] is 18.7 µM (active); in [3] it was 26600 nM (active).

Take `OC(CN1CCN(c2cccc(Cl)c2)CC1)C(c1ccccc1)c1ccccc1` (stereo not given): the max response in assay [1] was -4.87%; in [3], -65.8% and -1.92%; in assay [10] it was -12.1% and -1.2%; in [4], -14.3%. Further, the Potency in assay [2] was 9.35 µM (active). For the same compound, in [4], the compound was called inactive.

`CCN(CC)CCOc1ccc(Nc2ncc3cc(-c4c(Cl)cccc4Cl)c(=O)n(C)c3n2)cc1`: the Potency in assay [1] was 16.6 nM (active); in [2], 0.209 µM (active); in [3], 264 nM (active); in assay [10], 296 nM (active); in [4], 74.3 nM (active).

`Oc1ccc(-c2nc(-c3ccc(F)cc3)c(-c3ccncc3)[nH]2)cc1`: the max response in assay [1] is -11.9%; in assay [3] it was -6.19%. Besides, the Potency in assay [2] is 11.8 µM (active). In addition, the outcome in assay [10] and in assay [4] was inactive.

`CCOc1cc(CC(=O)N[C@@H](CC(C)C)c2ccccc2N2CCCCC2)ccc1C(=O)O`: the Potency entry in assay [7], in assay [8] and in [9] was “inactive” each time. In addition, the compound was called inactive in assay [1], in assay [2], in assay [3], in [10], in assay [5] and in assay [6]. Also, the max response was 4.6% in [10] and 4.08% in assay [4].

As for `Cc1cc(=O)oc2cc(O)ccc12`, the Potency in [7] is 1000 nM (active). Moreover, the Potency entry in assay [9] was “inactive”. The max response was 4.43% and 2.39% in assay [1]; 4.56% in assay [2]; 1.05% and -3.2% in assay [3]; 2.35% and 1.97% in assay [10]; -7.66% and -0.637% in assay [4]. Moreover, the result in [2] and in [6] was inactive.

As to `NC(=O)Cc1cccc(C(=O)c2ccccc2)c1N`, the max response was -2.24% and -8.84% in assay [1]; -0.043% and -1.4% in assay [2]; -6.4% in assay [3]; -8.75% in assay [10]; 1.53% and -19% in [4]. For the same compound, the call in assay [3] and in [5] was inactive.

As to `Cc1cccc(-c2[nH]ncc2-c2ccc3ncccc3n2)n1`, the max response is -2.02% in [1], -26.8% in [2], -11.3% in assay [10] and -18.1% in assay [4]. Further, the compound was classed as inactive in assay [3] and in assay [5].

In the case of `N=C(N=C(N)N)N1CCOCC1`, the Potency result in assay [7] and in assay [9] was “inactive” throughout. The max response in [1] is -16.7% and 0.819%; in [2], -13.7% and 0.579%; in assay [10] it was -9.57% and 4.72%; in assay [4], -0.0574% and 2.52%. Besides, the result in assay [3] and in assay [5] was inactive.

For `O=C1c2c(O)cc(O)cc2OC(c2ccc(O)c(O)c2)C1O` (stereo not given), the max response was -1.4% in [1], -0.947% in assay [2], 2.31% in assay [3] and -9.07% in assay [4].

In the case of `CC(C)[N+]1(C)[C@@H]2CC[C@H]1CC(OC(=O)C(CO)c1ccccc1)C2` (stereo not given in full), the max response in assay [1] is 2.83%; in assay [2] it was -4.08%; in assay [10], 9.75% and 15.3%. For the same compound, the result in assay [3], in [4] and in assay [5] was inactive.
